Measured values published in the supplement of paper PMC11624193, “Coupling cellular drug-target engagement to downstream pharmacology with CeTEAM” (Nature Communications, 2024).
Values joined by “and” are separate entries in the source; they are usually repeats but may differ in a detail not shown here. Equal values may be shown once. Where a name gives a salt, the structure may show the parent alone. ± gives the standard deviation of the averaged measurements.

Target: PARP1 L713F-nLuc biosensor (HCT116) (UniProt P09874)
Assay: PARP1 L713F-nLuc/akaLuc ratio relative to DMSO control (biosensor stabilization) (fold change); higher = more PARP1 biosensor stabilization (target engagement / stabilizer), active = hit call of the paper
Settings: stock concentration (mM; final µM = stock mM x 1): 10; 24 h;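 active = log2 fold change beyond 2 SD from the library mean after excluding viability outliers; inactive = within 2 SD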

Sequence of PARP1 L713F-nLuc biosensor (HCT116) (P09874 whole entry L713F, looked up): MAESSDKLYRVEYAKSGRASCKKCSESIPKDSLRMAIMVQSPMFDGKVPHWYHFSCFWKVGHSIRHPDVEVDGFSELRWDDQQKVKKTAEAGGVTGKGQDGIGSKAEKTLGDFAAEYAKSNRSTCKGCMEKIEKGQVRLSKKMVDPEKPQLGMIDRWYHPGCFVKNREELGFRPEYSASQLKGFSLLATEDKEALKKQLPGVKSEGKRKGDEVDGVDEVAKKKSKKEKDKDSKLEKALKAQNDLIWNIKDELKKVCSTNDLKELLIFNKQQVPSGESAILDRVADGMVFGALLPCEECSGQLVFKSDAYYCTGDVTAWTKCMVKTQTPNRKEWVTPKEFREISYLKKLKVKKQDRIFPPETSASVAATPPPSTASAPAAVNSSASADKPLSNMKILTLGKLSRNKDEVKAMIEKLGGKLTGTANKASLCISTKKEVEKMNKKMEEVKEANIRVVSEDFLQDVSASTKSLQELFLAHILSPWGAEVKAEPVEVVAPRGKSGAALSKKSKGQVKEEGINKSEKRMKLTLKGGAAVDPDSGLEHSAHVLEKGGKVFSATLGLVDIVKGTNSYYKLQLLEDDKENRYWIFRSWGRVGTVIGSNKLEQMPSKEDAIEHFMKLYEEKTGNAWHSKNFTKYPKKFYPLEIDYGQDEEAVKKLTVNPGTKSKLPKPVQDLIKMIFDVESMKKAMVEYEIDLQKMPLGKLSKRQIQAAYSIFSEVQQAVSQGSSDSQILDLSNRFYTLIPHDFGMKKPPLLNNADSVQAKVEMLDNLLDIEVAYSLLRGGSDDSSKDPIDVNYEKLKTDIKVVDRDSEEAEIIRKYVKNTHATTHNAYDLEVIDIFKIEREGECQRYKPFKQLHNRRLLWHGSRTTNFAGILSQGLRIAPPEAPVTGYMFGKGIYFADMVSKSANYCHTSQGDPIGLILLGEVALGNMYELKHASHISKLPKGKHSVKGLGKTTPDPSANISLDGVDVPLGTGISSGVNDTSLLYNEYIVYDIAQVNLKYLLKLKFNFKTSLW

Question: For O=C(Nc1c[nH]nc1-c1nc2ccc(CN3CCOCC3)cc2[nH]1)NC1CC1, which “PARP1 L713F-nLuc/akaLuc ratio” value is on record?
Answer: 2.07 ± 0.91

Question: With CC[C@@](C)(Nc1ccnc(-c2c[nH]c3ncccc23)n1)C(=O)NCC(F)(F)F [Decernotinib (VX-509)] as the compound, how does the “PARP1 L713F-nLuc/akaLuc ratio” value read?
Answer: 0.506 (inactive)

Question: How did the “PARP1 L713F-nLuc/akaLuc ratio” value turn out when NC(=O)c1cccc2cn(-c3ccc([C@@H]4CCCNC4)cc3)nc12 [Niraparib (R-enantiomer)] was run?
Answer: 8.24 (active)

Question: With Nc1[nH]c(=O)nc2c1ncn2[C@@H]1O[C@H](CO)[C@@H](O)[C@H]1O [Crotonoside] as the compound, how does the “PARP1 L713F-nLuc/akaLuc ratio” value read?
Answer: 0.835 (inactive)

Question: With O=C(Nc1ccc(Cl)cc1)c1cc2ccccc2cc1OP(=O)(O)O as the compound, how does the “PARP1 L713F-nLuc/akaLuc ratio” value read?
Answer: 1.35 (inactive)

Question: How did the “PARP1 L713F-nLuc/akaLuc ratio” value turn out when COCCOc1cnc2ccn([C@H](C)c3nnc4c(F)cc(-c5cnn(C)c5)cn34)c(=O)c2c1 was run?
Answer: 0.857 (inactive)

Question: Which “PARP1 L713F-nLuc/akaLuc ratio” value does the source give for O=c1ccc2ccc(O)c(O)c2o1 [Daphnetin] here?
Answer: 1.38 (inactive)

Question: With O=C(Nc1ccc(O)c(C(=O)O)c1)c1cccc(NC(=O)c2ccco2)c1 as the compound, how does the “PARP1 L713F-nLuc/akaLuc ratio” value read?
Answer: 1.19 (inactive)

Question: Which “PARP1 L713F-nLuc/akaLuc ratio” value does the source give for CCN(c1cc(C#CCN2CCOCC2)cc(C(=O)NCc2c(C)cc(C)[nH]c2=O)c1C)[C@H]1CC[C@H](N(C)CCOC)CC1 here?
Answer: 1.57 (inactive) and 1.94 (inactive)

Question: Which “PARP1 L713F-nLuc/akaLuc ratio” value does the source give for COc1cccc(OC)c1C(=O)OCc1cc(O)ccc1O[C@@H]1O[C@H](CO)[C@@H](O)[C@H](O)[C@H]1O [Curculigoside] here?
Answer: 0.993 (inactive)

Question: With O=C(c1cc(Cc2n[nH]c(=O)c3ccccc23)ccc1F)N1CCn2nc(C(F)(F)F)nc2C1 [Fluzoparib] as the compound, how does the “PARP1 L713F-nLuc/akaLuc ratio” value read?
Answer: 3.72 (active)

Question: CN(C)C(=N)NC(=N)N [Metformin] was tested. Which “PARP1 L713F-nLuc/akaLuc ratio” value did it give?
Answer: 1.5 (inactive)

Question: For CS(=O)(=O)NCCC1CCN(c2ncnc3cc(C(N)=O)sc23)CC1, which “PARP1 L713F-nLuc/akaLuc ratio” value is on record?
Answer: 0.762 (inactive)

Question: For NC(=O)N1CCC(CC(=O)N2CCC([C@H]3c4ncc(Br)cc4CCc4cc(Cl)cc(Br)c43)CC2)CC1 [Lonafarnib], which “PARP1 L713F-nLuc/akaLuc ratio” value is on record?
Answer: 1.59 (inactive)

Question: CN(C)CCCn1cc(C2=C(c3c[nH]c4ccccc34)C(=O)NC2=O)c2ccccc21 [Bisindolylmaleimide I] was tested. Which “PARP1 L713F-nLuc/akaLuc ratio” value did it give?
Answer: 26.8 (active)

Question: COC1CCN(C(=O)c2cc(Cc3n[nH]c(=O)c4ccccc34)ccc2F)CC1 was tested. Which “PARP1 L713F-nLuc/akaLuc ratio” value did it give?
Answer: 7.52 (active)

Question: With COc1cc(N2CCN(C)CC2)ccc1Nc1nccc(-c2cn(C)c3cnccc23)n1 as the compound, how does the “PARP1 L713F-nLuc/akaLuc ratio” value read?
Answer: 0.923 (inactive)

Question: Which “PARP1 L713F-nLuc/akaLuc ratio” value does the source give for CCOc1ccn(-c2ccc(F)cc2)c(=O)c1C(=O)Nc1ccc(Oc2ccnc(N)c2Cl)c(F)c1 here?
Answer: 1 (inactive)

Question: With OC1CCC(Nc2ncc3nc(Nc4c(F)cc(F)cc4F)n([C@H]4CCOC4)c3n2)CC1 (stereo partly drawn) [Tanzisertib(CC-930)] as the compound, how does the “PARP1 L713F-nLuc/akaLuc ratio” value read?
Answer: 1.11 (inactive)

Question: For COc1cc2ccc(=O)oc2cc1O[C@@H]1O[C@H](CO)[C@@H](O)[C@H](O)[C@H]1O [Scopolin], which “PARP1 L713F-nLuc/akaLuc ratio” value is on record?
Answer: 1.04 (inactive)

Question: With NC(=O)c1cccc2[nH]c(-c3ccc(C4CCCN4)cc3F)nc12 (stereo not drawn) as the compound, how does the “PARP1 L713F-nLuc/akaLuc ratio” value read?
Answer: 4.24 (active)

Question: For CC(C)c1c(-c2ccccc2)nc2c(C#N)c[nH]n2c1=O, which “PARP1 L713F-nLuc/akaLuc ratio” value is on record?
Answer: 0.786 (inactive)

Question: Which “PARP1 L713F-nLuc/akaLuc ratio” value does the source give for COc1cc2c(Oc3ccc4[nH]c(C)cc4c3F)ncnc2cc1OCCCN1CCCC1 [Cediranib (AZD2171)] here?
Answer: 1.46 (inactive)

Question: With Nc1nc(=O)n(-c2cccc(-c3ccccc3)c2)cc1Cl [Bobcat339 (hydrochloride)] as the compound, how does the “PARP1 L713F-nLuc/akaLuc ratio” value read?
Answer: 0.757 (inactive)

Question: With Cc1ccc(C(=O)Nc2ccc(Oc3cc4cnn(C)c4cc3-c3cn[nH]c3)c(F)c2)c(=O)n1-c1ccc(F)cc1 as the compound, how does the “PARP1 L713F-nLuc/akaLuc ratio” value read?
Answer: 1.52 (inactive)

Question: How did the “PARP1 L713F-nLuc/akaLuc ratio” value turn out when COc1ccc(NC(=O)c2ccc(NC3=C(C)C(=O)CC3)c(Cl)c2)cc1 was run?
Answer: 0.879 (inactive)

Question: How did the “PARP1 L713F-nLuc/akaLuc ratio” value turn out when O=C(c1ccc(OCCN2CCCCC2)cc1)c1c(-c2ccc(O)cc2)sc2cc(O)ccc12 [Raloxifene HCl] was run?
Answer: 0.932 (inactive)

Question: With C[C@@H](NC(=O)c1ncnc(N)c1Cl)c1ncc(C(=O)Nc2cc(C(F)(F)F)c(Cl)cn2)s1 as the compound, how does the “PARP1 L713F-nLuc/akaLuc ratio” value read?
Answer: 0.886 (inactive)

Question: For N#Cc1ccc2[nH]c(O)c(-c3ccc(CN4CCOCC4)cn3)c2c1, which “PARP1 L713F-nLuc/akaLuc ratio” value is on record?
Answer: 0.881 (inactive)

Question: With CO[C@H]1C[C@@H]2CC[C@@H](C)[C@@](O)(O2)C(=O)C(=O)N2CCCC[C@H]2C(=O)O[C@H]([C@H](C)C[C@@H]2CC[C@@H](OP(C)(C)=O)[C@H](OC)C2)CC(=O)[C@H](C)/C=C(\C)[C@@H](O)[C@@H](OC)C(=O)[C@H](C)C[C@H](C)/C=C/C=C/C=C/1C [Ridaforolimus (Deforolimus, MK-8669)] as the compound, how does the “PARP1 L713F-nLuc/akaLuc ratio” value read?
Answer: 1.7 (inactive)

Question: How did the “PARP1 L713F-nLuc/akaLuc ratio” value turn out when CCOC(=O)CCNc1cc(N2CCc3ccccc3CC2)nc(-c2ccccn2)n1 [GSK-J4 (hydrochloride)] was run?
Answer: 1.45 (inactive)

Question: For Nc1nc(OCc2cc(Br)cs2)c2ncn(CCCCCCCCO[C@@H]3O[C@H](CO)[C@@H](O)[C@H](O)[C@H]3O)c2n1 [O6BTG-octylglucoside], which “PARP1 L713F-nLuc/akaLuc ratio” value is on record?
Answer: 0.863 (inactive)

Question: CCCC(CCC)C(=O)O [Valproic acid] was tested. Which “PARP1 L713F-nLuc/akaLuc ratio” value did it give?
Answer: 1.52 (inactive)

Question: With O=c1[nH]c(=S)[nH]c(-c2ccccc2)c1Cc1c(O)ccc2ccccc12 [Cambinol] as the compound, how does the “PARP1 L713F-nLuc/akaLuc ratio” value read?
Answer: 0.684 (inactive)

Question: C=CC(=O)Nc1cccc(Nc2nc(Nc3ccc(OCCOC)cc3)ncc2F)c1 [Spebrutinib (CC-292, AVL-292)] was tested. Which “PARP1 L713F-nLuc/akaLuc ratio” value did it give?
Answer: 0.464 (inactive)

Question: For C/C=C(\CC[C@@H](C)[C@H]1CC[C@H]2[C@@H]3CC=C4C[C@@H](O)CC[C@]4(C)[C@H]3CC[C@]12C)C(C)C [Fucosterol], which “PARP1 L713F-nLuc/akaLuc ratio” value is on record?
Answer: 1.04 (inactive)

Question: Which “PARP1 L713F-nLuc/akaLuc ratio” value does the source give for CN(C)CCCN(CC[C@H](N)C(=O)O)C[C@H]1O[C@@H](n2cnc3c(N)ncnc32)[C@H](O)[C@@H]1O [GSK2807 (Trifluoroacetate)] here?
Answer: 0.926 (inactive)

Question: For NC(=O)[C@H]1CCCc2c1[nH]c1ccc(Cl)cc21 [(S)-Selisistat], which “PARP1 L713F-nLuc/akaLuc ratio” value is on record?
Answer: 0.706 (inactive)
